From the supplement of paper PMC9492666
Counter-ions that a name gives are not always drawn.

How the values were obtained:
HCC1937 = assay: relative cell viability, compound alone, vs DMSO (fraction of DMSO control); higher = less growth inhibition; conditions: 72 h
MDA-MB-231 = assay: as above; conditions: 72 h
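Note: viability read out with the CCK-8 kit in 96-well plates, screening a set of 303 compounds acting on lipid metabolism targets.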

SMILES	relative cell viability (HCC1937)	relative cell viability (MDA-MB-231)
CCOC(=O)c1c(NC(=O)CN2CCN(C(=O)c3ccco3)CC2)sc2c1CCC2	0.857	0.967
CC(C)=CCC(O)C1=CC(=O)c2c(O)ccc(O)c2C1=O (single isomer, unassigned; (+)) [(+)-Shikonin]	0.2	0.529
C[N+](C)(C)CC(O)CC(=O)[O-] (stereo not drawn) [L(-)-Carnitine]	0.738	0.876
O=C(O)c1c[nH]c2cc(Cl)c(-c3ccc(C4(O)CCC4)cc3)cc12	0.958	0.914
COc1ccc(N(C(=O)Nc2c(C)cccc2C)c2cc(Nc3ccc(N4CCN(C)CC4)cc3)ncn2)c(OC)c1	0.915	1.11
Cc1nc(-c2nc(-c3ccc(OC(F)(F)F)cc3)no2)nn1Cc1cccc(N2CCC(S(C)(=O)=O)CC2)c1	0.93	0.775
Cc1c(C)c2c(c(C)c1O)CCC(C)(COc1ccc(CC3SC(=O)NC3=O)cc1)O2 (configuration not stated) [Troglitazone]	0.718	0.984
Nc1ccc(O)c(C(=O)O)c1 [Mesalamine]	1.17	0.914
O=C(O)/C=C/c1ccc(O)c(O)c1 [Caffeic Acid]	0.72	0.874
N=C(N)NCCC(=O)O [3-Guanidinopropionic Acid]	0.734	0.94
O=c1cc(-c2ccc(O)c(-c3c(O)cc(O)c4c(=O)cc(-c5ccc(O)cc5)oc34)c2)oc2cc(O)cc(O)c12 [Amentoflavone]	0.782	0.812
COc1ccc(C(=O)/C=C/c2ccccc2)cc1 [4'-Methoxychalcone]	0.73	0.889
NC(N)=NN=Cc1cccc(Cl)c1Cl [Raphin1]	0.818	0.72
O=C1c2cc(CO)cc(O)c2C(=O)c2c(O[C@@H]3O[C@H](CO)[C@@H](O)[C@H](O)[C@H]3O)cccc21 [Aloe-emodin-8-O-beta-D-glucopyranoside]	0.544	0.783
c1ccc([C@H]2CN3CCSC3=N2)cc1 [Levamisole hydrochloride]	0.815	0.887
COC(=O)c1sccc1S(=O)(=O)Nc1ccc(Nc2ccccc2)cc1OC	0.795	0.871
CC(C)(O)[C@@H]1Cc2cc3ccc(=O)oc3cc2O1 [marmesin]	0.74	0.866
O=C(CCCCCCCC(=O)NCCO)NCCO [Adelmidrol]	1.16	1.04

SMILES	relative cell viability (HCC1937)	relative cell viability (MDA-MB-231)
CCCCCCCCCCCCCCOc1ccc(C(=O)O)o1	1.07	1
CC(C)(Oc1ccc(CCNC(=O)c2ccc(Cl)cc2)cc1)C(=O)O [Bezafibrate]	0.628	0.823
NC(=O)c1ncn([C@@H]2O[C@H](CO)[C@@H](O)[C@H]2O)c1N [AICAR (Acadesine)]	0.804	0.892
CC(C)CCC[C@@H](C)[C@H]1CC[C@H]2[C@@H]3CCC4=CC(=NO)CC[C@]4(C)[C@H]3CC[C@]12C [Olesoxime]	0.978	0.789
Cc1cc(C)c(S(=O)(=O)N(CCc2cccc(Br)c2)Cc2ccc(-c3cccc(S(C)(=O)=O)c3)cc2)c(C)c1	0.708	0.862
O=C(OC(C(F)(F)F)C(F)(F)F)N1CCN(Cc2ccc(C(F)(F)F)cc2N2CCCC2)CC1	0.999	1.01
CC(C)c1onc(-c2c(Cl)cccc2Cl)c1COc1ccc(/C=C/c2cccc(C(=O)O)c2)c(Cl)c1	1.03	0.968
COc1ccc(-c2cc(=O)c3c(O)c(OC)c(OC)c(OC)c3o2)cc1OC	0.699	0.82
Nc1ccc(C(=O)O)c(O)c1 [Aminopar]	1.1	0.911
COc1cc(N2CCN(C)CC2)ccc1Nc1ncc2c(n1)N(C1CCC1)C(=O)N(c1c(C)cccc1C)C2	0.817	0.767
CC(C)(C)N1C(=O)C(Nc2ccc(N3CCCCC3)cc2)=C(c2ccccc2)S1(=O)=O	1.15	0.947
CCN(CC)CCN(Cc1ccc(-c2ccc(C(F)(F)F)cc2)cc1)C(=O)Cn1c(SCc2ccc(F)cc2)nc(=O)c2c1CCC2 [Darapladib]	0.0924	0.22
O=C(O)CCn1c2c(c3ccccc31)C[C@H](NS(=O)(=O)c1ccc(F)cc1)CC2 [Ramatroban]	0.711	0.841
CCCCCC=CC(=O)CCc1ccc(O)c(OC)c1 [6-Shogaol]	0.937	0.978
COc1ccc(-c2coc3cc(OC)ccc3c2=O)cc1 [4',7-Dimethoxyisoflavone]	0.486	0.693
COc1ccc(-c2c[nH]c3nccc(-c4ccsc4)c23)c(OC)c1	0.993	0.935
O=C(Nc1ccccc1)N1CCN(c2nc(-c3ccccc3)ns2)CC1	0.807	0.821
N[C@@H](Cc1c[nH]cn1)C(=O)O [histidine]	1.05	1.03
